# In all, about 5,500 compounds went through this assay and about 2,000 (36%) were called active. About 18% were inconclusive and are not listed. Some of the results follow. Values without a mark were called inactive. Cut-off read from the data, not from the text of the source: active = normalized growth mostly below about 0.91 (no sharp cut-off); inconclusive = no clear call, values can overlap the other calls; inactive = mostly above about 0.92.
# Assay: chemical genetic growth profiling, strain panel (AID 1159580);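 note: tested at 20 µM; growth read once vehicle control cultures reached saturation at 30 °C; 1 = growth at the plate median or of vehicle wells; lower values mean less growth of the strain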
# Details: S. cerevisiae deletion strains, growth OD
# [1] = locus YAL021C, strain ccr4, hits give low values
# [2] = locus YAL026C, strain drs2, hits give low values
# [3] = locus YAL030W, strain snc1, hits give low values
# [4] = locus YBL061C, strain skt5, hits give low values
# [5] = locus YBR009C, strain hhf1, hits give low values
# [6] = locus YBR023C, strain chs3, hits give low values
# [7] = locus YBR171W, strain sec66, hits give low values
# [8] = locus YBR231C, strain swc5, hits give low values
# [9] = locus YBR279W, strain paf1, hits give low values
# [10] = locus YCL011C, strain gbp2, hits give low values
# [11] = locus YCL016C, strain dcc1, hits give low values
# [12] = locus YCL061C, strain MRC1, hits give low values
# [13] = locus YCL069W, strain vba3, hits give low values
# [14] = locus YCR088W, strain abp1, hits give low values
# [15] = locus YDL005C, strain med2, hits give low values
# [16] = locus YDL040C, strain nat1, hits give low values
# [17] = locus YDR001C, strain nth1, hits give low values
# [18] = locus YDR069C, strain doa4, hits give low values
# [19] = locus YDR137W, strain rgp1, hits give low values
# [20] = locus YDR159W, strain sac3, hits give low values
# [21] = locus YDR297W, strain sur2, hits give low values
# [22] = locus YDR334W, strain swr1, hits give low values
# [23] = locus YDR335W, strain msn5, hits give low values
# [24] = locus YDR392W, strain spt3, hits give low values
# [25] = locus YEL003W, strain gim4, hits give low values
# [26] = locus YEL037C, strain rad23, hits give low values
# [27] = locus YEL061C, strain CIN8 (second series), hits give low values
# [28] = locus YER015W, strain faa2, hits give low values
# [29] = locus YER016W, strain bim1, hits give low values
# [30] = locus YER111C, strain swi4, hits give low values
# [31] = locus YER155C, strain BEM2 (second series), hits give low values
# [32] = locus YFR010W, strain ubp6, hits give low values
# [33] = locus YGL167C, strain pmr1, hits give low values
# [34] = locus YGL173C, strain kem1, hits give low values
# [35] = locus YGL227W, strain vid30, hits give low values
# [36] = locus YGL240W, strain doc1, hits give low values
# [37] = locus YGL253W, strain hxk2, hits give low values
# [38] = locus YHR013C, strain ard1, hits give low values
# [39] = locus YHR027C, strain rpn1, hits give low values
# [40] = locus YHR030C, strain SLT2, hits give low values
# [41] = locus YHR079C, strain IRE1, hits give low values
# [42] = locus YHR142W, strain chs7, hits give low values
# [43] = locus YJL092W, strain hpr5, hits give low values
# [44] = locus YJL095W, strain BCK1 (second series), hits give low values
# [45] = locus YJL095W, strain BCK1, hits give low values
# [46] = locus YJL115W, strain asf1, hits give low values
# [47] = locus YJL129C, strain trk1, hits give low values
# [48] = locus YJL154C, strain vps35, hits give low values
# [49] = locus YJL164C, strain tpk1, hits give low values
# [50] = locus YJL166W, strain qcr8, hits give low values
# [51] = locus YJL187C, strain SWE1, hits give low values
# [52] = locus YJR066W, strain TOR1, hits give low values
# [53] = locus YKL160W, strain elf1, hits give low values
# [54] = locus YKR026C, strain gcn3, hits give low values
# [55] = locus YKR091W, strain srl3, hits give low values
# [56] = locus YLL001W, strain dnm1, hits give low values
# [57] = locus YLL026W, hits give low values
# [58] = locus YLL041C, strain sdh2, hits give low values
# [59] = locus YLR027C, strain aat2, hits give low values
# [60] = locus YLR113W, strain HOG1, hits give low values
# [61] = locus YLR221C, strain rsa3, hits give low values
# [62] = locus YLR258W, strain gsy2, hits give low values
# [63] = locus YLR262C, strain YPT6 (second series), hits give low values
# [64] = locus YLR320W, strain mms22, hits give low values
# [65] = locus YLR342W, strain FKS1, hits give low values
# [66] = locus YLR357W, strain rsc2, hits give low values
# [67] = locus YLR370C, strain arc18, hits give low values
# [68] = locus YLR384C, strain iki3, hits give low values
# [69] = locus YML120C, strain ndi1, hits give low values
# [70] = locus YMR058W, strain fet3, hits give low values
# [71] = locus YMR125W, strain sto1, hits give low values
# [72] = locus YMR129W, hits give low values
# [73] = locus YMR205C, strain PFK2, hits give low values
# [74] = locus YMR231W, strain pep5, hits give low values
# [75] = locus YNL071W, strain lat1, hits give low values
# [76] = locus YNL183C, strain NPR1, hits give low values
# [77] = locus YNL209W, strain ssb2, hits give low values
# [78] = locus YNL248C, strain rpa49, hits give low values
# [79] = locus YNL322C, strain KRE1 (second series), hits give low values
# [80] = locus YNR049C, strain mso1, hits give low values
# [81] = locus YOR001W, strain rrp6, hits give low values
# [82] = locus YOR070C, strain gyp1, hits give low values
# [83] = locus YOR080W, strain dia2, hits give low values
# [84] = locus YOR083W, strain WHI5, hits give low values
# [85] = locus YOR106W, strain vam3, hits give low values
# [86] = locus YOR231W, strain MKK1, hits give low values
# [87] = locus YOR265W, strain rbl2, hits give low values
# [88] = locus YOR270C, strain vph1, hits give low values
# [89] = locus YOR290C, strain snf2, hits give low values
# [90] = locus YPL051W, strain arl3, hits give low values
# [91] = locus YPL078C, strain atp4, hits give low values
# [92] = locus YPL106C, strain sse1, hits give low values
# [93] = locus YPL240C, strain hsp82, hits give low values
# [94] = locus YPL256C, strain CLN2, hits give low values
structure (smiles),measurement,setting,value
Nc1nc(F)nc2c1ncn2[C@@H]1O[C@H](COP(=O)(O)O)[C@@H](O)[C@@H]1O,normalized growth,[1],0.989
same,normalized growth,[2],0.999
same,normalized growth,[3],1
same,normalized growth,[4],0.997
same,normalized growth,[5],1.01
same,normalized growth,[6],0.999
same,normalized growth,[7],1
same,normalized growth,[8],0.999
same,normalized growth,[9],1
same,normalized growth,[10],0.994
same,normalized growth,[11],0.997
same,normalized growth,[12],0.989
same,normalized growth,[13],0.993
same,normalized growth,[14],0.992
same,normalized growth,[15],0.984
same,normalized growth,[16],0.997
same,normalized growth,[17],0.993
same,normalized growth,[18],0.997
same,normalized growth,[19],1
same,normalized growth,[20],0.985
same,normalized growth,"locus YDR195W, strain ref2",0.968
same,normalized growth,[21],1.01
same,normalized growth,[22],0.991
same,normalized growth,[23],0.997
same,normalized growth,[24],0.976
same,normalized growth,[25],0.995
same,normalized growth,[26],0.993
same,normalized growth,[27],0.994
same,normalized growth,[28],0.995
same,normalized growth,[29],0.993
same,normalized growth,[30],1
same,normalized growth,[31],0.993
same,normalized growth,[32],1.01
same,normalized growth,[33],0.989
same,normalized growth,[34],1
same,normalized growth,[35],0.992
same,normalized growth,[36],0.984
same,normalized growth,[37],0.998
same,normalized growth,[38],0.99
same,normalized growth,[39],0.986
same,normalized growth,[40],1.03
same,normalized growth,[41],1.04
same,normalized growth,[42],0.991
same,normalized growth,[43],0.982
same,normalized growth,[44],0.994
same,normalized growth,[45],0.993
same,normalized growth,[46],0.991
same,normalized growth,[47],0.994
same,normalized growth,[48],0.998
same,normalized growth,[49],0.982
same,normalized growth,[50],1
same,normalized growth,[51],0.989
same,normalized growth,[52],0.967
same,normalized growth,[53],1
same,normalized growth,[54],0.977
same,normalized growth,[55],0.997
same,normalized growth,[56],0.987
same,normalized growth,[57],0.989
same,normalized growth,[58],0.997
same,normalized growth,[59],1
same,normalized growth,[60],0.979
same,normalized growth,[61],1
same,normalized growth,[62],0.992
same,normalized growth,[63],1
same,normalized growth,[64],0.968
same,normalized growth,[65],0.999
same,normalized growth,[66],0.994
same,normalized growth,[67],0.998
same,normalized growth,[68],0.982
same,normalized growth,[69],1.01
same,normalized growth,[70],1
same,normalized growth,[71],0.981
same,normalized growth,[72],1.01
same,normalized growth,[73],0.975
same,normalized growth,[74],0.995
same,normalized growth,[75],0.995
same,normalized growth,[76],0.96
same,normalized growth,[77],1
same,normalized growth,[78],0.996
same,normalized growth,[79],0.99
same,normalized growth,[80],0.995
same,normalized growth,[81],1
same,normalized growth,[82],1
same,normalized growth,[83],0.989
same,normalized growth,[84],1
same,normalized growth,[85],1.02
same,normalized growth,[86],1.04
same,normalized growth,[87],1
same,normalized growth,[88],0.977
same,normalized growth,[89],0.979
same,normalized growth,[90],1
same,normalized growth,[91],0.991
same,normalized growth,[92],1
same,normalized growth,[93],1.01
same,normalized growth,[94],1.03
Clc1ccccc1CN1CCc2sccc2C1,normalized growth,[1],1.01
same,normalized growth,[2],1.01
same,normalized growth,[3],1.01
same,normalized growth,[4],1
same,normalized growth,[5],1.01
same,normalized growth,[6],1.01
same,normalized growth,[7],1.02
same,normalized growth,[8],1.02
same,normalized growth,[9],1.02
same,normalized growth,[10],1.01
same,normalized growth,[11],1.01
same,normalized growth,[12],1.01
same,normalized growth,[13],1.01
same,normalized growth,[14],1
same,normalized growth,[15],1.03
same,normalized growth,[16],1.01
same,normalized growth,[17],1.01
same,normalized growth,[18],1
same,normalized growth,[19],0.879
same,normalized growth,[20],1.03
same,normalized growth,"locus YDR195W, strain ref2",1.05
same,normalized growth,[21],1.01
same,normalized growth,[22],1.01
same,normalized growth,[23],1.01
same,normalized growth,[24],0.77
same,normalized growth,[25],1.01
same,normalized growth,[26],0.985
same,normalized growth,[27],1
same,normalized growth,[28],1.01
same,normalized growth,[29],1.01
same,normalized growth,[30],1.01
same,normalized growth,[31],0.928
same,normalized growth,[32],0.995
same,normalized growth,[33],1
same,normalized growth,[34],1.01
same,normalized growth,[35],1.02
same,normalized growth,[36],0.947
same,normalized growth,[37],1
same,normalized growth,[38],1.07
same,normalized growth,[39],1.01
same,normalized growth,[40],1.04
same,normalized growth,[41],1.03
same,normalized growth,[42],0.961
same,normalized growth,[43],1
same,normalized growth,[44],1.01
same,normalized growth,[45],0.985
same,normalized growth,[46],1
same,normalized growth,[47],0.973
same,normalized growth,[48],1.01
same,normalized growth,[49],0.994
same,normalized growth,[50],0.981
same,normalized growth,[51],1.01
same,normalized growth,[52],0.969
same,normalized growth,[53],0.987
same,normalized growth,[54],0.994
same,normalized growth,[55],1.01
same,normalized growth,[56],1.02
same,normalized growth,[57],1.01
same,normalized growth,[58],1
same,normalized growth,[59],1.01
same,normalized growth,[60],0.98
same,normalized growth,[61],0.983
same,normalized growth,[62],1.01
same,normalized growth,[63],0.884
same,normalized growth,[64],0.927
same,normalized growth,[65],1.01
same,normalized growth,[66],1.04
same,normalized growth,[67],1.01
same,normalized growth,[68],1.01
same,normalized growth,[69],0.986
same,normalized growth,[70],1.01
same,normalized growth,[71],1.04
same,normalized growth,[72],1.01
same,normalized growth,[73],0.998
same,normalized growth,[74],1.01
same,normalized growth,[75],0.906 (active)
same,normalized growth,[76],0.949
same,normalized growth,[77],1.01
same,normalized growth,[78],0.953
same,normalized growth,[79],1.01
same,normalized growth,[80],1.01
same,normalized growth,[81],0.988
same,normalized growth,[82],1
same,normalized growth,[83],1.01
same,normalized growth,[84],0.982
same,normalized growth,[85],0.977
same,normalized growth,[86],1.02
same,normalized growth,[87],1.01
same,normalized growth,[88],0.952
same,normalized growth,[89],1
same,normalized growth,[90],0.973
same,normalized growth,[91],0.964
same,normalized growth,[92],1.01
same,normalized growth,[93],1
same,normalized growth,[94],1.02

# Reference: PubChem BioAssay AID1159580 (chemical genetic matrix, 2015)
